Among the data in PubChem BioAssay (NCATS) are outcome and Potency values, retold here.

Inconclusive results are not listed. Activity calls are given as the source filed them. Calls come from the whole dose curve; as a rule, active = well fitted curve in the direction sought with a large enough effect; inconclusive = small, poorly fitted or top-dose-only effect, or another doubt; inactive = no such curve, though single readings can be large; an effect the other way counts as inactive or inconclusive.

Experiment [1] is described as follows: S16 Schwann cell viability assay (CellTiter-Glo assay) (AID 624031).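 Note: native untransfected S16 rat Schwann cells; nearly all actives have a fitted effect of over 70% in size.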 The gist of the method: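 Cells were seeded at 500-750 per well in phenol red-free DMEM with 10% FBS and left overnight. Compounds or DMSO were pinned in, incubation ran 24 h at 37 °C/5% CO2, then CellTiter-Glo reagent was added and luminescence measured.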
(In general: ATP-based viability assays read luminescence as a measure of living cells.)

For experiment [2], the system named is AA1029. The experiment in a line: qHTS profiling for inhibitors of Plasmodium falciparum proliferation (AID 504749). Note: nearly all actives have a fitted effect of over 60% in size. Note: potency is the fitted concentration of half-maximal effect. As to conditions: P. falciparum in erythrocytes, SYBR Green DNA, 72 h; series mostly up to 12.8 µM. The procedure, abridged:
(§1)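 SYBR Green fluorescence of parasite DNA, read after lysis and overnight dark incubation, measured growth over 72 h in erythrocyte culture at 0.3% parasitemia and 2.5% hematocrit. Data normalised to DMSO and 0.29 uM artemisinin, with plate-drift correction.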
In general terms: qHTS replaces the single test concentration by a dilution series.

Experiment [3] concerns AS120. Described as above. As to conditions: P. falciparum in erythrocytes, SYBR Green DNA, 72 h; series mostly up to 12.8 µM. The procedure, abridged: as §1
Experiment [4] relates to ATS189. The description is as above. As to conditions: P. falciparum in erythrocytes, SYBR Green DNA, 72 h; series mostly up to 12.8 µM. The gist of the method: as §1
For experiment [5], the system named is ATS95. The experiment is described as above. As to conditions: P. falciparum in erythrocytes, SYBR Green DNA, 72 h; series mostly up to 12.8 µM. The gist of the method:
as §1

Experiment [6] has as its system CP191. The experiment is described as above. As to conditions: P. falciparum in erythrocytes, SYBR Green DNA, 72 h; series mostly up to 12.8 µM. The gist of the method:
as §1

Experiment [7] concerns CP192. Described as above. As to conditions: P. falciparum in erythrocytes, SYBR Green DNA, 72 h; series mostly up to 12.8 µM. The gist of the method: as §1
The test system of experiment [8] is CP238. The experiment is described as above. As to conditions: P. falciparum in erythrocytes, SYBR Green DNA, 72 h; series mostly up to 12.8 µM. The gist of the method:
as §1

Experiment [9] has as its system CP247. Described as above. As to conditions: P. falciparum in erythrocytes, SYBR Green DNA, 72 h; series mostly up to 12.8 µM. The gist of the method: as §1
Experiment [10] relates to CP256. Described as above. As to conditions: P. falciparum in erythrocytes, SYBR Green DNA, 72 h; series mostly up to 12.8 µM. The procedure, abridged:
as §1

The test system of experiment [11] is CP262. Described as above. As to conditions: P. falciparum in erythrocytes, SYBR Green DNA, 72 h; series mostly up to 12.8 µM. The procedure, abridged: as §1
Experiment [12] relates to CP265. The experiment is described as above. As to conditions: P. falciparum in erythrocytes, SYBR Green DNA, 72 h; series mostly up to 12.8 µM. The gist of the method: as §1
The test system of experiment [13] is Dd2. The experiment is described as above. As to conditions: P. falciparum in erythrocytes, SYBR Green DNA, 72 h; series mostly up to 12.8 µM. The gist of the method:
as §1

Experiment [14] has as its system N140. The description is as above. As to conditions: P. falciparum in erythrocytes, SYBR Green DNA, 72 h; series mostly up to 12.8 µM. The procedure, abridged: as §1
Experiment [15] relates to PAD. Described as above. As to conditions: P. falciparum in erythrocytes, SYBR Green DNA, 72 h; series mostly up to 12.8 µM. The procedure, abridged: as §1
Experiment [16] deals with PC15. Described as above. As to conditions: P. falciparum in erythrocytes, SYBR Green DNA, 72 h; series mostly up to 12.8 µM. The procedure, abridged:
as §1

The test system of experiment [17] is SC27B. The description is as above. As to conditions: P. falciparum in erythrocytes, SYBR Green DNA, 72 h; series mostly up to 12.8 µM. The gist of the method: as §1
The test system of experiment [18] is TAB109. The experiment is described as above. As to conditions: P. falciparum in erythrocytes, SYBR Green DNA, 72 h; series mostly up to 12.8 µM. The gist of the method:
as §1

Experiment [19] deals with TAB165. Described as above. As to conditions: P. falciparum in erythrocytes, SYBR Green DNA, 72 h; series mostly up to 12.8 µM. The procedure, abridged: as §1
The subject of experiment [20] is P93_24. Described as above. As to conditions: P. falciparum in erythrocytes, SYBR Green DNA, 72 h; series mostly up to 12.8 µM. The procedure, abridged:
as §1

Consider `CO[C@]1(NC(=O)C2SC(=C(C(N)=O)C(=O)O)S2)C(=O)N2C(C(=O)O)=C(CSc3nnnn3C)CS[C@H]21` (stereo partly drawn), for which the call in experiment [1] was inactive. The Potency entry in experiment [2], in experiment [3], in [4], in experiment [5], in experiment [6] and in experiment [7] was “inactive” throughout. Also, the Potency result in experiment [8], in experiment [9], in experiment [10], in [11], in [12] and in experiment [13] was “inactive” each time. Also, the Potency entry in experiment [14], in experiment [15], in experiment [16], in experiment [17], in experiment [18] and in experiment [19] was “inactive” each time.

For `COc1ccc(C[C@@](C)(N)C(=O)O)cc1OC`, the result in experiment [1] was inactive. For the same compound, the Potency entry in [2], in experiment [3], in experiment [4], in experiment [5], in [6] and in experiment [7] was “inactive” in each case. For the same compound, the Potency entry in experiment [8], in [9], in experiment [10], in [11], in experiment [12] and in experiment [13] was “inactive” in each case. For the same compound, the Potency result in experiment [14], in experiment [20], in experiment [15], in experiment [16], in experiment [17] and in experiment [18] was “inactive” throughout. Moreover, the Potency entry in [19] is “inactive”.

`CC1(C)O[C@@H]2C[C@H]3[C@H]4C[C@H](F)C5=CC(=O)CC[C@]5(C)[C@@H]4[C@H](O)C[C@]3(C)[C@]2(C(=O)CO)O1`: the call in [1] was inactive. The Potency result in experiment [2], in experiment [3], in [4], in experiment [5], in experiment [6] and in experiment [8] was “inactive” each time. Moreover, the Potency entry in experiment [9], in experiment [10], in experiment [11], in experiment [12], in experiment [13] and in [14] was “inactive” in each case. Moreover, the Potency result in experiment [20], in experiment [15], in experiment [16], in experiment [17], in [18] and in experiment [19] was “inactive” throughout.

Consider `CNC[C@H](O)c1ccc(OC(=O)C(C)(C)C)c(OC(=O)C(C)(C)C)c1`, for which the result in experiment [1] was inactive. Besides, the Potency entry in [2], in [3], in experiment [4], in [5], in experiment [6] and in experiment [7] was “inactive” each time. Moreover, the Potency entry in experiment [8], in experiment [9], in [11], in [12], in [13] and in experiment [14] was “inactive” throughout. The Potency entry in experiment [20], in experiment [15], in experiment [17], in [18] and in [19] was “inactive” each time. In addition, the Potency in experiment [10] was 10 µM (active).

`CCC(=O)O[C@@H]1[C@H](C)O[C@H](O[C@H]2[C@@H](N(C)C)[C@H](O)[C@@H](O[C@@H]3[C@@H](CC=O)C[C@@H](C)[C@@H](O)/C=C\C=C/C[C@@H](C)OC(=O)C[C@@H](OC(=O)CC)[C@H]3OC)O[C@H]2C)C[C@]1(C)O`: the compound was called inactive in experiment [1]. For the same compound, the Potency result in [3], in experiment [4], in experiment [5], in experiment [6], in experiment [7] and in experiment [9] was “inactive” throughout. The Potency entry in experiment [15], in experiment [16], in [17] and in experiment [19] was “inactive” in each case. Further, the Potency in experiment [13] is 3.16 µM (active).

Consider `COc1cc2nc(N3CCN(C(=O)[C@@H]4CCCO4)CC3)nc(N)c2cc1OC`, for which the result in experiment [1] was inactive. In addition, the Potency entry in [2], in experiment [3], in [4], in experiment [5], in [6] and in experiment [7] was “inactive” in each case. The Potency entry in experiment [8], in [9], in [10], in [11], in experiment [12] and in [13] was “inactive” in each case. Also, the Potency result in experiment [14], in experiment [20], in [15], in experiment [16], in experiment [17] and in experiment [18] was “inactive” in each case. The Potency entry in [19] was “inactive”.

`COc1cc(N)c(Cl)cc1C(=O)N[C@H]1CCN(CCCOc2ccc(F)cc2)C[C@H]1OC`: the compound was called inactive in [1]. The Potency in [6] was 2 µM (active); in [10] it was 2.82 µM (active); in [11], 3.61 µM (active); in experiment [12], 3.98 µM (active); in [13], 3.55 µM (active); in experiment [19], 3.55 µM (active). Also, the Potency entry in [7] and in experiment [16] was “inactive” in each case.
